# Measurements: the supplement of paper PMC6555819
# Tests used:
# Assay in all cases: PBM binding z-score (relative to random genomic background probes); higher = stronger binding; sequences stand for … in GC…GCGATTGACAGCGTAGAATGAAGG
# [1] = tested on: RARb homodimer (NR concentration 270 nM)
# In short: (§1)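 Antibodies against each partner of ligand-free nuclear receptor dimers (one per run) detected binding on custom Agilent 4×180K protein-binding microarrays after 1 h incubation. The double-stranded probes had 34-nt variable regions carrying direct-repeat seeds, single-nucleotide variants, half-site ablations and random human genomic background sequences. Binding z-scores, from regression-normalized fluorescence, use the random background probes as reference.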
# [2] = tested on: RARg:RXRa (NR concentration 270 nM, RXRa partner concentration 90 nM)
# In short: as §1
# [3] = tested on: RARg homodimer (NR concentration 270 nM)
# In short: as §1
# [4] = tested on: RXRa DBDmut IVT, anti-RXR (DBD mutation: RXRa K156A/R161A, NR concentration 90 nM)
# In short: as §1
# [5] = tested on: RXRa homodimer (NR concentration 180 nM)
# In short: as §1
# [6] = tested on: THRa:RXRa (NR concentration 90 nM, RXRa partner concentration 90 nM)
# In short: as §1
# [7] = tested on: THRa homodimer (NR concentration 90 nM)
# In short: as §1
# [8] = tested on: VDR:RXRa (NR concentration 270 nM, RXRa partner concentration 90 nM)
# In short: as §1
# [9] = tested on: VDR homodimer (NR concentration 270 nM)
# In short: as §1
Sequence,PBM binding z-score [1],PBM binding z-score [2],PBM binding z-score [3],PBM binding z-score [4],PBM binding z-score [5],PBM binding z-score [6],PBM binding z-score [7],PBM binding z-score [8],PBM binding z-score [9]
TCTTGTCGATCAAAGGTTAAGAAAGCCGAAGCCT,1.49,2.01,0.765,0.676,2.43,1.33,-0.0604,1.27,0.0763
TGAATGAGGTTATAGATCAGGGAACGTGGCGTCG,0.339,1.36,1.02,0.491,2,2.05,0.416,1.06,0.618
TCATATAGGTAAATGCTAGGTGAAAGCCCGATCT,0.272,0.503,0.325,1.5,0.914,1.29,0.116,0.543,-0.161
ACAGACATGTGATGAAGGTAACTCAGGCTATCAT,-0.417,0.0722,0.176,0.00385,0.168,0.492,-0.106,-0.214,-0.35
CAAACTAGGTCAAGGTCAAAGTCGGTTTGTGCCA,5.13,6.18,6.97,3.21,6.34,4.35,3.74,5.23,4.46
TAACCAAGGTGAGCTGAGGTCGTTGATCCAACTC,1.63,1.33,0.926,-0.0437,1.58,4.65,1.86,4.26,1.81
ATCTCTAGGTAAAGATAGTTCAGTCAATGCAAAT,0.999,0.494,0.808,0.26,0.151,0.889,-0.0396,0.723,0.66
ACTATTAGTTGAGAGGAGGGCAACCGATAGGTTG,1.1,0.586,0.81,0.0671,0.396,1.32,-0.435,0.152,0.461
ATCGAAAGGTCGATGGTGAGTATACCCACCCGAA,1.45,3.25,3.01,0.438,3.21,1.26,-0.577,1.78,0.213
TCTCGCAGGCCAGAGGGTCACTCAAGAGGTACGG,2.75,2.79,2.32,0.313,2.76,1.73,0.0741,1.79,0.536
CAAACTAGGTCACGAAAGGTCAAACTCGAATGAC,5.84,8.21,9.05,2.91,8.85,5.26,2.82,7.13,4.06
GCTAGCAGGCCGTTTGGGTCACTCAATGACGGGC,1.43,0.678,0.649,-0.318,0.67,1.61,0.166,0.00602,0.089
TTACCAAGGTGAAAGGTCGTTGACGCACGCCTTG,2.87,4.52,2.25,0.212,6.19,3.34,0.822,3.29,1.41
TCAAGTAGGTTAGTCGGGGCATTCAGCCAACATA,0.846,0.431,0.362,1.46,0.586,1.26,0.656,,0.907
ACTAGCAGGCTAAGTTTGGGTCACTCAAACAAAG,1.72,0.94,0.818,-0.349,0.549,2.37,0.936,,-0.0144
